Screening results: PubChem, National Center for Advancing Translational Sciences (NCATS)
Pol iota inh: DNA polymerase iota (human) inhibition; Q9UNA4; Pol iota fluorescent replication assay, 10 min; Potency, µM (doses to about 115 µM), without a hit: at the top dose activity, negative = inhibition, hits mostly inhibitors; 1% of 390,000 active
Target sequence (Q9UNA4 whole entry, looked up): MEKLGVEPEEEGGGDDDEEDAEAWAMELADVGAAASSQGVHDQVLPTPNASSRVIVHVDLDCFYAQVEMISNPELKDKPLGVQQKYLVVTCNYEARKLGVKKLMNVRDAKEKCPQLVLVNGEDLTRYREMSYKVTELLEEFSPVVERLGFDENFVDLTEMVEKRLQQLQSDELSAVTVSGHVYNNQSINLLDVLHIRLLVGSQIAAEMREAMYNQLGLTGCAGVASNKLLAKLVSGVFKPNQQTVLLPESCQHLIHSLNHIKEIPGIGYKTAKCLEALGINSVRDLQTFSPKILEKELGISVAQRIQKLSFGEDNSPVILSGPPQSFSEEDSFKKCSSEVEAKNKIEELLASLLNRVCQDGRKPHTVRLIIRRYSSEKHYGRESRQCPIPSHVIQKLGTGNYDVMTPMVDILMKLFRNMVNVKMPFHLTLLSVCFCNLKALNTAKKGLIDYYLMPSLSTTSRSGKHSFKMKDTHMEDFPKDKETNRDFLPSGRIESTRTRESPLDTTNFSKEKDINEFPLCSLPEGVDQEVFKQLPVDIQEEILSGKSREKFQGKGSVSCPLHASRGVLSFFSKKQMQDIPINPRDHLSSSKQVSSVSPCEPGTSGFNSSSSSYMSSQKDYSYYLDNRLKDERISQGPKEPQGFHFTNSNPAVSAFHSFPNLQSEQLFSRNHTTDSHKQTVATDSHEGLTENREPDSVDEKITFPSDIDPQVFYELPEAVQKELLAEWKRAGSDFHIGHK
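Pol iota at 10 nM preincubated 15 min with compounds at room temperature; reaction started with fluorescent substrate, 50 nM final. Fluorescence read kinetically at 0 and 10 min; buffer-only wells as negative control.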
POLB inh: blocks human DNA polymerase beta activity; Pol beta primer extension/strand displacement, fluorescence kinetic; 1.3% of 340,000 active; P06746; Potency, µM (top dose mostly 114 µM), for the others: top-dose activity change, negative = inhibition, actives largely listed as inhibitors; further: on the % scale 0 is the no-effect control and ±100 the full control effect
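Pol beta (10 nM) and compounds were preincubated 15 min at room temperature, then 50 nM substrate (final) started primer extension/strand displacement. Reads were taken at 0 and 10 min; concentration-response data were fitted to a four-parameter Hill equation.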
Pol kappa inh-1: DNA polymerase kappa (human) inhibition | Q9UBT6 | purified Pol kappa, fluorescent DNA synthesis assay, 10 min | Potency, µM (doses to about 107 µM), for the others: at the top dose activity, negative = inhibition, most hits filed as inhibitors | 0.53% of 400,000 active | AID 588579; further: on the % scale 0 is the no-effect control and ±100 the full control effect
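10 nM Pol kappa was preincubated with compounds for 15 min at room temperature. Reaction started with 50 nM (final) substrate. Fluorescence read kinetically at 0 and 10 min.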
GLS inhibitor: glutaminase GLS (human) inhibition; 0.21% of 410,000 active; O94925; AID 624170; GLS enzymatic activity, qHTS titration; Potency, µM (doses to about 45.5 µM), for inactives: at the top dose activity change, negative = inhibition, hits mostly inhibitors; further: on the % scale 0 is the no-effect control and ±100 the full control effect
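Glutamate formation by hKGA was monitored fluorometrically using coupled glutamate oxidase, HRP and Amplex Red. Substrate was added as 1 mM L-glutamine solution; incubation was 30 min at RT after an initial read.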
APEX1 inh: inhibitors of human APE1 endonuclease; P27695; recombinant APE1, TAMRA/BHQ-2 abasic DNA cleavage fluorescence; Potency, µM (top dose mostly 65.8 µM), without a hit: at the highest dose activity change, negative = inhibition, hits mostly inhibitors; 0.35% of 350,000 active; AID 2517;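 further: plate controls were vehicle for no effect and reference inhibitor for full effect; nearly all actives have a fitted effect of over 55% in size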
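Compound pre-exposure to 0.75 nM APE1, 15 min at ambient temperature. Reaction initiated with 50 nM TAMRA/BHQ-2 THF substrate, read immediately in kinetic mode, 525 nm excitation, 598 nm emission.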
Pol eta inh-1: inhibitors of human DNA polymerase eta | Q9Y253 | AID 588591 | recombinant Pol eta, fluorescent DNA replication assay | 1.2% of 390,000 active | Potency, µM (top dose mostly 114 µM), for the others: top-dose activity change, negative = inhibition, usual class: inhibitors; further: on the % scale 0 is the no-effect control and ±100 the full control effect
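Pol eta (10 nM) was preincubated with compounds for 15 min at room temperature, after which fluorescent replication substrate (50 nM final) was added to start the reaction. Fluorescence was read kinetically at 0 and 10 min.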
Pol kappa inh-2: Pol kappa (human) inhibition, cherry-pick confirmation | shares compounds with Pol eta inh-1 | purified Pol-kappa, fluorescent strand-displacement substrate | Potency, µM, usual class: inhibitors | 76% of 920 active | AID 720501
Pol eta inh-2: Pol eta (human) inhibition, cherry-pick confirmation | shares compounds with Pol eta inh-1 | Pol eta primer extension, TAMRA/BHQ fluorescence, 10 min | Potency, µM, actives largely listed as inhibitors | 64% of 2,600 active | AID 720502
The depositor's hits bear a star; [ ] = another dose, or the depositor's remark. This is a sample that favours compounds with a hit; in the whole collection about 2.4% have one here. The call rests on the fitted dose curve; in most records, active means well fitted curve in the direction sought with a large enough effect; inconclusive means small, poorly fitted or top-dose-only effect, or another doubt; inactive means no such curve, though single readings can be large; an effect the other way counts as inactive or inconclusive. Potency means the concentration at half of the fitted maximal effect.

For COC(=O)c1ccccc1NC(=O)CN(C)S(=O)(=O)c1cc(C)ccc1OC the results were Pol iota inh -11.1%, POLB inh 0.7%, Pol kappa inh-1 -5.7%, GLS inhibitor -2.4%, APEX1 inh -4.8% and Pol eta inh-1 -11.0%.
Screening COc1cc(/C=N/NC(=O)C(Cc2c[nH]c3ccccc23)NC(=O)OCc2ccccc2)cc([N+](=O)[O-])c1O (stereo unspecified) returned Pol iota inh inconclusive, POLB inh 50.1µM*, Pol kappa inh-1 inconclusive, GLS inhibitor -5.4%, APEX1 inh 5.2%, Pol eta inh-1 20µM* and Pol eta inh-2 inconclusive.
COc1cc(/C=C2\C(=N)N3N=C(S(C)(=O)=O)SC3=NC2=O)ccc1OCCOc1ccc(C)cc1 was read as Pol iota inh inconclusive, POLB inh -28.7%, Pol kappa inh-1 3.4%[60.1 µM], GLS inhibitor inconclusive, APEX1 inh -1.4%, Pol eta inh-1 inconclusive, Pol kappa inh-2 26.7* and Pol eta inh-2 inconclusive.
Screening O=C(CSc1nncs1)Nc1ccc(Cl)cc1C(F)(F)F returned Pol iota inh -9.5%, Pol kappa inh-1 -17.3%, GLS inhibitor -2.3%, APEX1 inh 0.5% and Pol eta inh-1 -7.8%.
CCOC(=O)C1=C(C)N=C2c3ccccc3C(=O)C2C1c1ccc(Cl)cc1 (stereo unspecified) was read as Pol iota inh 11.8%, POLB inh 8.5%, Pol kappa inh-1 -18.1%, GLS inhibitor 5.7%, APEX1 inh -4.4% and Pol eta inh-1 -10.8%.
Screening O=[N+]([O-])c1c(Nc2ccc(O)cc2)cc(Cl)c2nonc12 returned Pol iota inh 3.55µM*, POLB inh -15.5%, Pol kappa inh-1 -4.7%, GLS inhibitor 21.6%, APEX1 inh 2.5%, Pol eta inh-1 50.1µM* and Pol eta inh-2 inconclusive.
Screening COC(=O)Cc1c(O)ccn(CCc2c[nH]c3ccc(OC)cc23)c1=O returned Pol iota inh -17.5%, POLB inh -15.2%, Pol kappa inh-1 -14.4%, GLS inhibitor 16.2%, APEX1 inh -3.9% and Pol eta inh-1 -8.0%.
Cc1[nH]n(-c2ccccc2)c(=O)c1C1(C(F)(F)F)C(=O)N(c2ccccc2)C2=C1C(=O)CC(C)(C)C2 (stereo unspecified) was read as Pol iota inh 14.6%, POLB inh 1.0%, Pol kappa inh-1 -6.0%, GLS inhibitor inconclusive, APEX1 inh 11.5% and Pol eta inh-1 -9.6%.
`Cc1nc(N2N=C(c3ccc(Cl)cc3)CC2c2ccco2)sc1C(=O)N(C)C` (stereo unspecified) gave Pol iota inh 22.2%, POLB inh inconclusive, Pol kappa inh-1 -5.8%, GLS inhibitor 5.5%, APEX1 inh -11.2% and Pol eta inh-1 -16.2%.
Screening CCn1c(SCC(=O)N/N=C(\C)c2ccco2)nnc1-c1ccccc1 returned Pol iota inh 13.1%, POLB inh 12.6%, Pol kappa inh-1 5.4%, GLS inhibitor -2.7%, APEX1 inh -5.2% and Pol eta inh-1 -6.3%.
COc1ccccc1CNCc1cc(=O)oc2c(C)c(C)ccc12 was read as Pol iota inh 3.6%, POLB inh -1.5%, Pol kappa inh-1 -15.2%, GLS inhibitor 1.5%, APEX1 inh -8.2% and Pol eta inh-1 -19.4%.
Screening COc1ccc(-c2nc3c(c(SCC(=O)N4CCOCC4)n2)Cc2c(CO)cnc(C)c2O3)cc1 returned Pol iota inh 3.9%, POLB inh 16.5%, Pol kappa inh-1 -8.4%, GLS inhibitor -17.9%, APEX1 inh 4.2% and Pol eta inh-1 -2.2%.
O=C(O)CNC(=O)CC1S/C(=N/N=C2/NC(=O)CS2)NC1=O (stereo unspecified) was read as Pol iota inh inconclusive, POLB inh -1.9%, Pol kappa inh-1 -26.2%, GLS inhibitor 16.1%, APEX1 inh inconclusive, Pol eta inh-1 44.7µM* and Pol kappa inh-2 inconclusive.
Screening Cc1ccc(OCC(=O)Nc2ccc(O)c(-c3nc4ccccc4o3)c2)cc1 returned Pol iota inh 11.0%, POLB inh -12.2%, Pol kappa inh-1 -8.8%, GLS inhibitor -9.0%, APEX1 inh -2.4% and Pol eta inh-1 -12.7%.
`CCOC(=O)Cc1csc(NC(=O)NC2(C(F)(F)F)Oc3cc(Cl)c(Cl)cc3O2)n1` gave Pol iota inh -10.1%, POLB inh -7.2%, Pol kappa inh-1 20µM*, GLS inhibitor -19.0%, APEX1 inh 11.6%, Pol eta inh-1 -20.0% and Pol kappa inh-2 10.6*.
Screening Cc1cccc(NS(=O)(=O)c2ccc3[nH]c(=O)oc3c2)c1C returned Pol iota inh 31.7%, Pol kappa inh-1 -8.4%, GLS inhibitor 5.1%, APEX1 inh 0.4% and Pol eta inh-1 -15.1%.
For COc1cc(NC(=O)c2ccc(-c3c(C)noc3C)c3ccoc23)cc(OC)c1OC the results were GLS inhibitor 21.8%.
Screening Cc1ccc(NC(=O)CSc2nc(-c3ccco3)nc3cc(=O)[nH]n23)c(Cl)c1 returned Pol iota inh 39.8µM*, POLB inh 50.1µM*, Pol kappa inh-1 inconclusive, GLS inhibitor inconclusive, APEX1 inh -1.3%, Pol eta inh-1 44.7µM* and Pol eta inh-2 47.8*.
Screening C/C(=N/Nc1ccc(C(=O)O)cc1)c1ccc2c(c1)Nc1ccccc1S2 returned Pol iota inh 50.1µM*, Pol kappa inh-1 inconclusive, GLS inhibitor 12.0%, Pol eta inh-1 17.8µM*, Pol kappa inh-2 37.7* and Pol eta inh-2 75.7*.
`Cn1cccc1/C=C1\SC(=O)N(CC(=O)Nc2ccc(Cl)cc2)C1=O` gave Pol iota inh 29.2%, POLB inh -0.2%, Pol kappa inh-1 -6.1%, GLS inhibitor 14.7%, APEX1 inh 3.5% and Pol eta inh-1 -10.0%.
`CC(=O)Nc1ccc(Nc2nc3ccccc3nc2NS(=O)(=O)c2ccc(Cl)c([N+](=O)[O-])c2)cc1` gave Pol iota inh inconclusive, Pol kappa inh-1 inconclusive, GLS inhibitor 3.3%, Pol eta inh-1 22.4µM* and Pol eta inh-2 inconclusive.
For COc1ccc(/C=C/C(=O)O)cc1S(=O)(=O)N1CCCc2ccccc21 the results were Pol iota inh -0.3%, POLB inh inconclusive, Pol kappa inh-1 -40.3%, GLS inhibitor inconclusive, APEX1 inh -11.1%, Pol eta inh-1 44.7µM* and Pol eta inh-2 60.1*.
